Laboratory results reported in PubChem BioAssay (NCATS).
Results filed as inconclusive are left out. A number with no mark means an inactive call. Calls come from the whole dose curve.
Potency is the fitted concentration of half-maximal effect.

Assay: Cell Viability - MRC5 (AID 434);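 note: cells exposed to compound for 40 hours at 37 °C; potency reflects cytotoxicity seen as loss of intracellular ATP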
Conditions: MRC5 lung fibroblast viability, qHTS
Summary of the method: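 ATP luminescence read-out (CellTiter-Glo, 20 min RT) after 40 hr, 37 °C compound exposure of 1500 MRC5 cells/well. Data normalized to DMSO (basal) and 100 uM tamoxifen (100% inhibition); AC50 from standard Hill equation.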
For `CC(C)N(C)C`, the Potency was over 92 µM.
In the case of `CC(=O)c1cccc([N+](=O)[O-])c1`, the Potency is reported as over 92 µM.
`CC(=O)OCCC(C)C` gave a Potency of over 92 µM.
With `CCN(Cc1ccccc1)c1ccccc1` the Potency was over 92 µM.
In the case of `Cc1ccc(C#N)cc1`, the Potency is reported as over 92 µM.
With `Cc1ccccc1Br` the Potency was over 92 µM.
In the case of `O=P(O)(OCc1ccccc1)OCc1ccccc1`, the Potency is reported as over 92 µM.
In the case of `C=CCCC`, the Potency is reported as over 92 µM.
`CC(C)Nc1ccccc1` showed a Potency of over 92 µM.
For `Cc1ccc(Br)cc1`, the Potency was over 92 µM.
`S=C([S-])NCCNC(=S)[S-].[Zn+2]` showed a Potency of over 92 µM.
`CC(C=O)Cc1ccc(C(C)(C)C)cc1` (stereo not given) gave a Potency of over 92 µM.
For `CCCCCCCN`, the Potency was over 92 µM.
In the case of `CC(C)C(C)C`, the Potency is reported as over 92 µM.
`CC(C)(C)c1ccc(OCC2CO2)cc1` (stereo not given) gave a Potency of over 92 µM.
Molecule `Cc1ccc2c(c1[N+](=O)[O-])C(=O)c1ccccc1C2=O` has a Potency of over 92 µM.
For `CCCCCCO`, the Potency was over 92 µM.
`O=C(O)c1ccccc1Cl` gave a Potency of over 92 µM.
In the case of `Nc1cc(Cl)c([N+](=O)[O-])cc1O`, the Potency is reported as over 92 µM.
Molecule `COCCOC(=O)c1ccccc1C(=O)OCCOC` has a Potency of over 92 µM.
For `OCCO`, the Potency was over 92 µM.
`CCC(C)=O` gave a Potency of over 92 µM.
For `Nc1cc(S(=O)(=O)O)ccc1O`, the Potency was over 92 µM.
`O=CNc1ccccc1` gave a Potency of over 92 µM.
For `C=C(C)C(=O)OCC(C)C`, the Potency was over 92 µM.
Molecule `CC(=O)c1ccc([N+](=O)[O-])cc1` has a Potency of over 92 µM.
Molecule `Nc1cc([N+](=O)[O-])ccc1C(=O)O` has a Potency of over 92 µM.
Molecule `C=CCCCCCCC=C` has a Potency of over 92 µM.
With `CC(C)CCOC(=O)/C=C/c1ccccc1` the Potency was over 92 µM.
For `ClCCl`, the Potency was over 92 µM.
For `CO[Si](CCCNCCC[Si](OC)(OC)OC)(OC)OC`, the Potency was over 92 µM.
In the case of `Cc1ccc(N(C)C)cc1`, the Potency is reported as over 92 µM.
With `COC(=O)CCCC(=O)OC` the Potency was over 92 µM.
Molecule `CCCCN(CCO)CCCC` has a Potency of over 92 µM.
In the case of `CCOC(=O)C(C)C(C)=O` (stereo not given), the Potency is reported as over 92 µM.
`C[C@@H]1CC2(OC3C[C@@]4(C)C5=CC[C@H]6C(C)(C)C(O[C@@H]7OC[C@@H](O)[C@H](O)[C@H]7O)CC[C@@]67C[C@@]57CC[C@]4(C)C31)OC(O)C1(C)OC21` (stereo not given in full) gave a Potency of over 92 µM.
Work on `CC(C)(C)OC=O` yielded a Potency of over 92 µM.
`Cc1ccccc1C#N` gave a Potency of over 92 µM.
Work on `C=Cc1ccccc1C=C` yielded a Potency of over 92 µM.
For `CC(C)=CCC/C(C)=C/C=O`, the Potency was over 92 µM.

Assay: Cell Viability - SK-N-SH (AID 435);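 note: compound exposure lasted 40 h at 37 °C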
Conditions: SK-N-SH neuroblastoma cell viability qHTS
Summary of the method: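 Luminescent ATP signal served as the viability read-out after 40 hours of compound treatment of human neuroblastoma SK-N-SH cells. Concentration-response data, scaled between DMSO and 100 uM tamoxifen, gave AC50 values by standard Hill modeling.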
Molecule `CC(C)N(C)C` has a Potency of over 92 µM.
`CC(=O)c1cccc([N+](=O)[O-])c1` showed a Potency of over 92 µM.
Work on `CC(=O)OCCC(C)C` yielded a Potency of over 92 µM.
Work on `CCN(Cc1ccccc1)c1ccccc1` yielded a Potency of over 92 µM.
For `Cc1ccc(C#N)cc1`, the Potency was over 92 µM.
In the case of `Cc1ccccc1Br`, the Potency is reported as over 92 µM.
In the case of `O=P(O)(OCc1ccccc1)OCc1ccccc1`, the Potency is reported as over 92 µM.
`C=CCCC` showed a Potency of over 92 µM.
With `CC(C)Nc1ccccc1` the Potency was over 92 µM.
In the case of `Cc1ccc(Br)cc1`, the Potency is reported as over 92 µM.
`S=C([S-])NCCNC(=S)[S-].[Zn+2]` gave a Potency of over 92 µM.
Work on `CC(C=O)Cc1ccc(C(C)(C)C)cc1` (stereo not given) yielded a Potency of over 92 µM.
Work on `CCCCCCCN` yielded a Potency of over 92 µM.
For `CC(C)C(C)C`, the Potency was over 92 µM.
Molecule `CC(C)(C)c1ccc(OCC2CO2)cc1` (stereo not given) has a Potency of over 92 µM.
For `Cc1ccc2c(c1[N+](=O)[O-])C(=O)c1ccccc1C2=O`, the Potency was over 92 µM.
Molecule `CCCCCCO` has a Potency of over 92 µM.
`O=C(O)c1ccccc1Cl` gave a Potency of over 92 µM.
`Nc1cc(Cl)c([N+](=O)[O-])cc1O` showed a Potency of over 92 µM.
Work on `COCCOC(=O)c1ccccc1C(=O)OCCOC` yielded a Potency of over 92 µM.
`OCCO` showed a Potency of over 92 µM.
In the case of `CCC(C)=O`, the Potency is reported as over 92 µM.
For `Nc1cc(S(=O)(=O)O)ccc1O`, the Potency was over 92 µM.
Work on `O=CNc1ccccc1` yielded a Potency of over 92 µM.
In the case of `C=C(C)C(=O)OCC(C)C`, the Potency is reported as over 92 µM.
With `CC(=O)c1ccc([N+](=O)[O-])cc1` the Potency was over 92 µM.
Molecule `Nc1cc([N+](=O)[O-])ccc1C(=O)O` has a Potency of over 92 µM.
`C=CCCCCCCC=C` showed a Potency of over 92 µM.
Molecule `CC(C)CCOC(=O)/C=C/c1ccccc1` has a Potency of over 92 µM.
In the case of `ClCCl`, the Potency is reported as over 92 µM.
Work on `CO[Si](CCCNCCC[Si](OC)(OC)OC)(OC)OC` yielded a Potency of over 92 µM.
For `Cc1ccc(N(C)C)cc1`, the Potency was over 92 µM.
For `COC(=O)CCCC(=O)OC`, the Potency was over 92 µM.
Molecule `CCCCN(CCO)CCCC` has a Potency of over 92 µM.
Molecule `CCOC(=O)C(C)C(C)=O` (stereo not given) has a Potency of over 92 µM.
Molecule `C[C@@H]1CC2(OC3C[C@@]4(C)C5=CC[C@H]6C(C)(C)C(O[C@@H]7OC[C@@H](O)[C@H](O)[C@H]7O)CC[C@@]67C[C@@]57CC[C@]4(C)C31)OC(O)C1(C)OC21` (stereo not given in full) has a Potency of over 92 µM.
With `CC(C)(C)OC=O` the Potency was over 92 µM.
`Cc1ccccc1C#N` gave a Potency of over 92 µM.
Work on `C=Cc1ccccc1C=C` yielded a Potency of over 92 µM.
With `CC(C)=CCC/C(C)=C/C=O` the Potency was over 92 µM.
